Common to all, as to assay type: functional
Test [1] has as its system Plasmodium falciparum. The test is described as follows: GSK_TCMDC: Inhibition of Plasmodium falciparum 3D7 in whole red blood cells, using parasite LDH activity as an index of growth. Test compounds present at 2uM.
In test [2] the test system is Plasmodium falciparum. The test is described as follows: GSK_TCMDC: Inhibition of Plasmodium falciparum Dd2 in whole red blood cells, using parasite LDH activity as an index of growth. Test compounds present at 2uM.
Test [3] deals with HepG2. The test is described as follows: GSK_TCMDC: Percent inhibition of human HepG2 cell line. Test compounds present at 10uM.

Experimental findings from ChEMBL document CHEMBL1157539, “Thousands of chemical starting points for antimalarial lead identification” (Nature, 2010) are described below.

`O=C(NC1CCN(c2ccnc3cc(Cl)ccc23)C1)c1ccccc1F.O=C(O)C(F)(F)F` (stereo not given): the values for the Inhibition in test [1], in test [2] and in test [3] were 100%, 71% and 8%, respectively.

On to `COc1ccc2nccc([C@@H](O)CN3CCC(NCC4COc5ccccc5O4)CC3)c2c1.O=C(O)C(=O)O` (stereo not given in full), for which the Inhibition in test [1] is reported as 98%; in test [2], 94%; in test [3] it was 17%.

In the case of `O=C(Nc1ccccc1)Nc1cccc(-c2nn3c(OCCN4CCCC4)cccc3c2-c2ccncc2)c1`, the Inhibition in test [1] was 100%; in test [2], 98%; in test [3], 30%.

Take `CCOc1cc(NCCCNc2ncc([N+](=O)[O-])cc2C)nc2ccccc12`: the Inhibition in test [1] was found to be 84%; in test [2], 64%; in test [3], 10%.

Turning to `CC(=O)Nc1ccc(CN2CCC(NC(=O)c3ccc(-c4cccc(OC(C)C)c4)s3)CC2)cc1.O=C(O)C(F)(F)F`, the Inhibition in test [1] was determined as 89%; in test [2], 13%; in test [3], 14%.

With `Oc1ccc2ccccc2c1C=NNc1nc(=Nc2ccccc2)nc(N2CCOCC2)[nH]1`, the Inhibition in test [1] is listed as 100%; in test [2] it was 49%; in test [3], 66%.

With `CCn1c(C2CCN(CCC3CCN(C(=O)/C=C/c4ccc(Cl)c(Cl)c4)CC3)CC2)nc2ccccc21`, the Inhibition was 86% in test [1], 0% in test [2] and 17% in test [3].

`O=C(Nc1cc(C(F)(F)F)cc(C(F)(F)F)c1)c1cccc([N+](=O)[O-])c1`: the Inhibition in test [1] was 93%; in test [2] it was 15%; in test [3] it was 23%.

For the molecule `CCCCNc1c(C(=O)OCC)c(C)nc2c1[nH]c1ccccc12`, the Inhibition in test [1] was found to be 100%; in test [2], 58%; in test [3] it was 0%.

`N#Cc1cncc(-c2nc3c(N4CCC(Cc5ccccc5)CC4)cccc3n2C2CCNC2)c1.O=C(O)C(F)(F)F` (stereo not given): the Inhibition is on record as 88% in test [1], 7% in test [2] and 5% in test [3].

With `CN(C)CCNCc1cccc(-c2ccc3c(Nc4ccc(F)cc4Cl)ccnc3c2)c1`, the results for the Inhibition in test [1], in test [2] and in test [3] were 100%, 98% and 17%, respectively.

As to `Cc1ccc2[nH]c(C)cc(=NN=Cc3cccc(F)c3)c2c1`, the Inhibition in test [1] is 99%; in test [2], 99%; in test [3], 6%.

`O=C(/C=C/c1ccc(Cl)c(Cl)c1)NCCCCCCN1CCCN(C(=O)Nc2ccc(Cl)c(C(F)(F)F)c2)CC1`: the Inhibition in test [1] is listed as 100%; in test [2], 24%; in test [3] it was 25%.

On to `O=c1cc(NCCCCNCc2cccc(Cl)c2)[nH]c2ccccc12`, for which the Inhibition in test [1] is 98%; in test [2] it was 41%; in test [3], 2%.

As to `CCn1ccc2c(N3CCCS3(=O)=O)cc(C(=O)N[C@@H](Cc3ccccc3)[C@H](O)CNC(C)(C)c3cccc(OC)c3)cc21`, the Inhibition in test [1] worked out at 99%; in test [2], 98%; in test [3], 20%.

As for `CCCN/C=N/c1cc(-c2csc(NC(=N)N)n2)cc([N+](=O)[O-])c1`, the Inhibition in test [1] is 91%; in test [2] it was 1%; in test [3], 12%.

In the case of `CCc1c(C)nc(-n2nc(C)cc2NC(=O)C2c3ccccc3Oc3ccccc32)[nH]c1=O`, the Inhibition in test [1] amounted to 89%; in test [2], 80%; in test [3], 37%.

Turning to `Cn1cncc1C(=O)Nc1cccc(-c2ccc(-c3nc4ccccc4[nH]3)s2)c1`, the results for the Inhibition in test [1], in test [2] and in test [3] were 100%, 25% and 0%, respectively.

For the molecule `CC(C)(C)OC(=O)c1c(NC(=O)/C=C/c2ccc(O)c(O)c2)sc2c1CCCC2`, the values for the Inhibition in test [1], in test [2] and in test [3] were 97%, 77% and 4%, respectively.

For the molecule `COc1cccc(C(=O)Nc2nc3c(s2)CCN(Cc2ccccc2N2CCNCC2)CC3)c1.O=C(O)C(F)(F)F`, the values for the Inhibition in test [1], in test [2] and in test [3] were 89%, 11% and 7%, respectively.

As to `CC1CCN(CC[C@H]2CCCN2S(=O)(=O)c2cccc(NC(=O)Nc3ccc(C(F)(F)F)cc3)c2)CC1`, the Inhibition in test [1] came out at 100%; in test [2], 41%; in test [3], 12%.

As to `CCCCCCNc1cc(C)nc(NC(=N)Nc2cccc(C(F)(F)F)c2)n1`, the Inhibition is 100% in test [1], 100% in test [2] and 44% in test [3].

Consider `O=C(/C=C/c1ccc(Cl)c(Cl)c1)NCCCCCN1CCCN(C(=S)Nc2ccc(Cl)cc2)CC1`, for which the Inhibition in test [1] is reported as 86%; in test [2], 10%; in test [3] it was 7%.

Take `COc1ccc(N2CCN(CCCCNC(=O)c3ccc(NC(=O)c4ccc(OC(F)(F)F)cc4)cc3)CC2)c(OC)c1`: the Inhibition is given as 100% in test [1], 90% in test [2] and 36% in test [3].

On to `CCCC(=O)Nc1ccc(Nc2nc(C)cc(N3CCCC3)n2)cc1`, for which the Inhibition in test [1] is reported as 100%; in test [2], 46%; in test [3], 31%.

Regarding `CC(Sc1nnc(-c2cccs2)[nH]1)C(=O)c1c[nH]c2ccccc12` (stereo not given), the figures for the Inhibition in test [1], in test [2] and in test [3] were 94%, 58% and 0%, respectively.

Consider `COc1cccc(OC)c1C(=O)Nc1cccc(-c2nn3ccccc3c2-c2ccnc(Nc3cccc(F)c3)n2)c1`, for which the Inhibition in test [1] is given as 95%; in test [2], 38%; in test [3] it was 3%.

Regarding `C=C(F)c1sc(CNCCCNc2nc3ccccc3[nH]2)c(C)c1Br`, the Inhibition in test [1] is on record as 100%; in test [2], 23%; in test [3], 15%.

For `Nc1ncc(-c2cccc(CCN3CCOCC3)c2)cc1-c1nc2cc(Br)ccc2[nH]1.O=C(O)C(F)(F)F`, the Inhibition is 100% in test [1], 98% in test [2] and 60% in test [3].

`Oc1ccc2ncnc(Nc3ccc(OCc4cccc(F)c4)c(Cl)c3)c2c1`: the Inhibition was found to be 100% in test [1], 30% in test [2] and 24% in test [3].
